Screening results (PubChem BioAssay)
Abeta rescue – compounds reversing amyloid beta toxicity in yeast. yeast expressing A-beta42, growth rescue, OD600, 48 h; response scale: 0% DMSO, 100% iron-clioquinol control. Potency, µM (series often up to 46.1 µM), usual class: activators. hit rate 0.063% among 410,000. AID 1347071; note: nearly all actives have a fitted effect of over 55% in size
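Yeast growth medium received pinned compounds, then yeast cells expressing toxic A-beta were added; plates incubated at 30 C for 48 hr. Growth read as absorbance at 600 nm, normalized to DMSO and equimolar FeCl3 plus clioquinol controls.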
Mito fusion act – mitochondrial division inhibition or fusion activation; S. cerevisiae fusion-defective mutant growth rescue, CellTiterGlo 48 h; Potency, µM (doses to about 46.1 µM), for inactives: at the top dose growth rescue (activation), hits mostly activators; hit rate 0.23% among 320,000; note: % of control where 0% means no effect; nearly all actives have a fitted effect of over 45% in size
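Yeast fusion mutant, YPEG (non-fermentable carbon), compound, 48 h at 37C non-permissive; CellTiterGlo added, 10 min RT, luminescence read. Rescued growth = division inhibition.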
FUS yeast rescue – FUS proteinopathy suppression in yeast; S. cerevisiae FUS-expressing, growth rescue, OD600, 24 h; Potency, µM (doses to about 76.6 µM), actives largely listed as activators; hit rate 0.24% among 390,000; AID 1347120;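 note: plate controls were DMSO vehicle for no effect and reference control for full effect; nearly all actives have a fitted effect of over 55% in size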
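Toxicity suppression screen in FUS-yeast. Cells induced with 2% galactose, starting OD 0.005, treated 24hr at 30C with compounds at multiple final concentrations; growth by OD600.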
TDP43 rescue – rescues yeast growth from TDP-43 toxicity; hit rate 1.8% among 410,000; Potency, µM (series often up to 46.1 µM), for the others: at the highest dose growth rescue (activation), most hits filed as activators; TDP-43 expressing yeast growth rescue, BacTiter-Glo, 24 h; note: % of control where 0% means no effect; nearly all actives have a fitted effect of over 50% in size
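Luminescence from BacTiter-Glo reports growth of TDP-43-expressing yeast after 24 hr at 30 deg C with compound. Cells were raffinose-pregrown to mid-log, then seeded in galactose medium at OD600=0.02.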
ERG-DNA inh – ERG Ets/DNA interaction inhibition; hit rate 0.028% among 370,000; P11308; Potency, µM (titrated, usually from 76.9 µM), without a hit: top-dose FP activity, negative = inhibition, actives largely listed as inhibitors; fluorescence polarization, His-ERG Ets domain / labelled DNA; active = well fitted inhibition curve with a large enough effect in the polarisation, with a control signal flat; inconclusive = small, poorly fitted or top-dose-only effect, or effect the other way, or a change in a side signal; inactive = no such curve, though single readings can be large or run the other way; the % refers to the polarisation;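 note: polarization taken with two DNA probes labelled with fluorescein and Texas red; % of control where 0% means no effect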
Target sequence (P11308 whole entry, looked up, the tested form may be a part): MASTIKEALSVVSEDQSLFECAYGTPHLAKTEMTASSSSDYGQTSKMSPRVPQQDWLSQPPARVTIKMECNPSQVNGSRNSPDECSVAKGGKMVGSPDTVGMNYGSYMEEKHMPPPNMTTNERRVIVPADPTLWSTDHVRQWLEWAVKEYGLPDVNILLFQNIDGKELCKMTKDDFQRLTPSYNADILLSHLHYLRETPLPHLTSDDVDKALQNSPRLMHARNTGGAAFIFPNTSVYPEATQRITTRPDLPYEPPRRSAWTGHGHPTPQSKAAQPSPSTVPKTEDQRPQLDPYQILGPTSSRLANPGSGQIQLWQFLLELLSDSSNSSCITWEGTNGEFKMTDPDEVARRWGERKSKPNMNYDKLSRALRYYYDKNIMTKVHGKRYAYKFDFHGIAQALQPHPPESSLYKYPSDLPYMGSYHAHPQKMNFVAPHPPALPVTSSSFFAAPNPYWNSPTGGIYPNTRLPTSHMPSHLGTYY
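His-tagged ERG Ets domain (1 uM in the protein solution; 300mM KCl, 50mM Tris-HCl, 1mM EDTA, 1mM DTT, pH 7.5) received compound, then a probe mix of 5 nM fluorescein-DNA and 100nM Texas-615-DNA. Fluorescence polarization was read for both dyes.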
aSyn yeast inh – rescues yeast growth from alpha-synuclein toxicity; Yeast expressing alpha-synuclein, growth rescue, BacTiter-Glo, 24 h; Potency, µM (highest dose often 46.1 µM), without a hit: at the highest dose growth rescue (activation), usual class: activators; hit rate 0.14% among 370,000; note: % of control where 0% means no effect; nearly all actives have a fitted effect of over 65% in size
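Readout is rescue of growth in alpha-synuclein-expressing yeast, so inhibitors of toxicity appear as activators. Growth after 24 hr at 30 deg C in galactose medium is quantified by luminescence.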
* = called active by the depositor; i = inactive; ? = inconclusive; / = no result shown; ! = not active in a repeat; [ ] = remark or other dose. The list is not random: actives were taken first. Their share in the collection is about 2.2%. Unless noted, calls come from the whole dose curve; as a rule, active = well fitted curve in the direction sought with a large enough effect; inconclusive = small, poorly fitted or top-dose-only effect, or another doubt; inactive = no such curve, though single readings can be large; an effect the other way counts as inactive or inconclusive. Potency is the fitted concentration of half-maximal effect.

SMILES	Abeta rescue	Mito fusion act	FUS yeast rescue	TDP43 rescue	ERG-DNA inh	aSyn yeast inh
CCOC(=O)c1cnc(SC2CCc3ccccc3C2=O)nc1N (centres undefined)	i	20.3%	?	20µM*	-1.8%	5.4%
CCOC(=O)c1c(NC(=O)CSc2nnc(C)s2)sc2c1CCN(C)C2	i	6.5%	25.1µM*	-2.2%	6.5%	-5.3%
Cc1cccc(C(=O)O/N=C(\N)c2ccc(Cl)cc2)c1	i	4.7%	i	10µM*	2.0%	-23.9%
CCCCC(=O)NNC(=S)NC(=O)c1ccc([N+](=O)[O-])cc1	?	9.7%	i	20µM*	-17.5%	31.6µM*
COc1ccc(Nc2oc(COc3ccc(OC)cc3)nc2C#N)cc1	i	17.4%	i	27.3%	0.2%	1.3%
COc1ccc(-c2cc(-c3cc(OC)ccc3O)[nH]n2)cc1	i	4.7%	i	25.1µM*	-7.4%	5.8%
COc1cccc(NC(=O)CSC2=Nc3ccccc3C3=NC(CC(=O)NCc4ccc5c(c4)OCO5)C(=O)N23)c1 (centres undefined)	i	/	25.1µM*	5.1%	-4.0%	/
COc1ccc([N+](=O)[O-])c(C=CC(=O)c2ccccn2)c1	i	/	i	2.82µM*	/	20µM*
CCOc1nc(C)ccc1-c1noc(-c2ccccn2)n1	i	3.2%	i	-2.2%	6.9%	-0.4%
O=S(=O)(Nc1ccc(C(O)(C(F)(F)F)C(F)(F)F)cc1)c1ccc(Cl)c2nonc12	i	/	i	20µM*	/	-16.8%
CCCCCCCCOC(=O)c1cc([N+](=O)[O-])c(Sc2ncnc3nc[nH]c23)c([N+](=O)[O-])c1	i	/	/	12.6µM*	/	-64.5%
Cc1ccc(Cl)cc1N1CCN(C(=O)COc2cc(=O)n(C)c3ccccc23)CC1	i	/	i	?	-2.2%	/
CC(C)c1ccc(NC(=O)C2C3C=CC(CC3)C2C(=O)O)cc1 (centres undefined)	i	/	i	12.6µM*	6.9%	3.4%
Cc1ccc(CNC(=O)c2ccc(N3CCC4(CC3)CC(c3ccccc3)=NO4)c(NC(=O)c3ccco3)c2)cc1	i	-2.1%	17.8µM*	20.8%	-4.4%	-1.9%
Cc1ccc[n+](CC(=O)Nc2ccc([N+](=O)[O-])cc2)c1	i	-3.7%	i	8.91µM*	4.1%	-11.2%
COc1cc(OC)cc(C(=O)Nc2cc(-c3nc4cccnc4s3)ccc2C)c1	i	/	i	19.5%	5.0%	/
Cc1ccc(NC(=O)c2ccc(NC(=O)N3CCSc4ncccc43)cc2)c(Cl)c1	i	/	i	12.2%	1.5%	/
Cc1cccc(N2CCN(C(=O)C3CCN(S(=O)(=O)c4cccc5cccnc45)CC3)CC2C)c1 (centres undefined)	i	-1.0%	22.4µM*	10.9%	-4.5%	7.3%
CCCCN1CN2Cc3ccc(C)cc3C2CS1(=O)=O (centres undefined)	/	/	i	/	/	/
CC(Oc1cccc(Br)c1)C(=O)NNC(=O)c1ccccn1 (centres undefined)	?	/	i	25.1µM*	4.9%	?
Fc1ccc(CSc2nnc(-c3cccnc3)o2)cc1	i	4.9%	i	?	9.1%	1.8%
COc1ccc(-c2nn(C)c3sc(C(=O)N4CCN(c5ccccc5F)CC4)cc23)cc1OC	i	/	i	20µM*	0.9%	/
COc1ccccc1C(=O)N1CCN(c2nc3cc(C)c(C)cc3cc2C#N)CC1	i	11.4%	?	?	-13.4%	19.2%
Nc1ccc2oc(CCc3ccccc3)nc2c1	i	11.8%	i	17.8µM*	-0.9%	-1.4%
O=C(CSc1c[nH]c2ccccc12)N1CCCc2ccccc21	i	14.0%	i	22.4µM*	21.1%	20.2%
SMILES	Abeta rescue	Mito fusion act	FUS yeast rescue	TDP43 rescue	ERG-DNA inh	aSyn yeast inh
O=C(NCc1ccco1)C1CCCN(S(=O)(=O)c2ccc([N+](=O)[O-])cc2)C1 (centres undefined)	/	/	i	/	/	/
Nc1c(-c2ccccc2)cnn1-c1cccc(Cl)c1	i	6.4%	i	15.8µM*	-11.2%	4.2%
Cc1ccc(-c2cn3cccnc3n2)cc1NC(=O)C(C)(C)Oc1ccc(Cl)cc1	i	/	?	-19.3%	0.6%	/
Cn1cnc([N+](=O)[O-])c1NC(C)(C)C	i	-1.7%	i	1.7%	6.0%	-3.5%
CCCCCc1ccc(-c2ccc(/C=C/C(=O)O)cc2)nc1	i	12.6µM*	/	10.3%	-8.6%	?
COc1ccc(NC(=O)CSc2nc3nc(C)c(Cc4ccc(C)cc4)c(C)n3n2)cc1OC	i	/	i	24.4%	0.3%	/
COc1ccc(C(=O)Sc2ccc(C)cc2)cc1OC	i	7.3%	i	11.2µM*	-1.7%	-2.0%
COc1ccc(NC(=O)c2csnn2)cc1Cl	i	/	i	23.7%	-3.7%	/
CCOc1ccc(S(=O)(=O)Nc2cccc(-c3ccc(OCC)nn3)c2)cc1	i	/	i	35.5µM*	-0.6%	/
COc1ccc(/C=C(\C#N)C(=O)NC(C)c2ccccc2)cc1O (centres undefined)	?	2.9%	i	20µM*	-5.2%	26.6%
CC(C)(C)c1ccc(S(=O)(=O)NCC(=O)N2CCN(c3ncccn3)CC2)cc1	/	/	i	/	/	/
COc1ccc(N2CCN(C(=O)c3ccc(-c4nc5ccccc5s4)o3)CC2)cc1	i	-0.5%	i	16.9%	5.3%	0.0%
CCC(C)(C)NC(=O)C1CCCN(S(=O)(=O)c2ccc3c(c2)CC(C)N3C(=O)C2CC2)C1 (centres undefined)	i	11.2µM*	i	-0.1%	8.9%	1.2%
Cc1cccc(CNC(=O)C2CCN(S(=O)(=O)c3ccc4c(c3)CCCN4C(=O)C3CCC3)CC2)c1	i	/	28.2µM*	3.4%	3.5%	/
CCCCN(CC)CCNC(=O)CNC(=O)Cn1ccc2ccccc2c1=O	i	3.0%	i	24.3%	-6.3%	4.2%
C[C@]12c3[nH]c4ccc(Cl)cc4c3CCN1C(=O)[C@@H](CC(=O)NCC13CC4CC(CC(C4)C1)C3)C[C@@H]2C(=O)N1CCOCC1	i	/	?	20.3%	-1.2%	10.8%
COc1cc(C(=O)NCc2nc(-c3ccc(Cl)cc3)no2)cc(OC)c1OC	i	/	i	-6.2%	-16.8%	/
CCCCN(C(=O)c1cccc(S(=O)(=O)N(C)c2ccc(C)cc2)c1)c1c(N)n(CC(C)C)c(=O)[nH]c1=O	i	/	i	-5.4%	4.3%	-2.3%
Cc1cc(C)n2nc(SCc3ccc(F)cc3Cl)nc2n1	i	6.9%	i	11.2µM*	-4.0%	-17.3%
CCn1ccc2c(OCC(=O)Nc3ccccc3C)cccc2c1=O	i	/	i	12.6µM*	2.8%	/
O=C1CC(c2ccco2)Sc2ccccc2N1 (centres undefined)	i	-28.2%	i	15.0%	-7.4%	-0.1%
CCc1ccccc1NC(=O)c1cc2sccc2n1C	i	-1.7%	i	12.6µM*	-8.7%	-1.0%
